Experimental findings from PubChem BioAssay are described below.

In test [1] the test system is XIP peptide (Xip251-270) binding. The experiment in a line: XIP fragment 251-270 binding compounds – biochemical, small-molecule microarray, fluorescence 635/667 nm, 0.1 µg/mL protein, primary screen (AID 1182). The note with it: fluorescent protein binding, 635 nm, higher = more signal, called active from +8 up or from −8 down.
Another test relates to XIP peptide (Xip251-270). Briefly: compounds binding XIP fragment 251-270 – biochemical, small-molecule microarray, fluorescence 635/667 nm, 0.5 µg/mL protein, primary screen (AID 1183). To be noted: fluorescence 635 nm, higher = more signal.
Test [2] is described as follows: blood-stage malaria parasite viability loss – strain 3D7, DAPI fluorescence, 100 nL, primary screen (AID 1184).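 Also: parasites grown inside human red blood cells in medium with human serum.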 The note with it: P. falciparum 3D7 growth, 3 d, higher = more signal.
Test [3] has as its target Homeobox protein Hox-A13 (Mus musculus) (UniProt Q62424). The experiment in a line: disruptors of Hoxa13 oligonucleotide interaction – biochemical, fluorescence polarization, labeled oligonucleotide, primary screen (AID 1185). To be noted: Hoxa13:DNA binding, 15 min, higher = more signal, called active from +8 up or from −8 down. For orientation: Polarisation of emitted light reports the rotation of a fluorescent probe.

A short description of test [4]: blockers of DNA damage checkpoint Chk1 activation – imaging, HeLa, hydroxyurea, phospho-Chk1 antibody, percent positive cells, primary screen (AID 1186). To be noted: hydroxyurea-induced phospho-Chk1 immunofluorescence imaging, higher = more signal.
Test [5] in a line: blockers of DNA damage checkpoint Chk1 activation – imaging, HeLa, hydroxyurea, phospho-Chk1 nuclear intensity, primary screen (AID 1187). The note with it: hydroxyurea-induced phospho-Chk1 immunofluorescence imaging, higher = more signal.

The source made the active and inactive calls. Unless noted, no rule for the calls is given here.

Homeobox protein Hox-A13 (Mus musculus), sequence (Q62424 whole entry, looked up): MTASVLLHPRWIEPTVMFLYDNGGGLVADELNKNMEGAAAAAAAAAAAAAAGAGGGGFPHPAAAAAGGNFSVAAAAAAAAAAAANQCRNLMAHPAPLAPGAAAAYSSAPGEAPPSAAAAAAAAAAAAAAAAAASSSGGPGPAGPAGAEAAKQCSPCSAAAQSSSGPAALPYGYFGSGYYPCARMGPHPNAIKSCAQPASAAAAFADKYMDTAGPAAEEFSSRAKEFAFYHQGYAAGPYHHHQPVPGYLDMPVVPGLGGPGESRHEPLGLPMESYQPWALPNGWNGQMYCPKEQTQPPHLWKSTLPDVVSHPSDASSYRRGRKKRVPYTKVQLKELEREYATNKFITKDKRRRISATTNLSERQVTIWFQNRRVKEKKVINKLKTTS

As for `COC(=O)C1=CCC(c2cccc(Cl)c2)O1` (stereo unspecified), the composite z-score was -0.0103 (inactive) in test [1] and 0.45 in the test with XIP peptide (Xip251-270). In addition, the z-score was -0.539 in test [2], -0.451 (inactive) in test [3], 0.456 (inactive) in test [4] and 0.498 (inactive) in test [5].
Consider `CCCCCN1CC=CC23O[C@@H]4C=CCOC(=O)[C@@H]4[C@H]2C(=O)N(CCCCCCO)[C@@H]3C1=O` (stereo partly specified), for which the composite z-score is 0.282 (inactive) in test [1] and -0.325 with XIP peptide (Xip251-270). In addition, the z-score in test [2] is -0.658; in test [3], -4.08 (inactive); in test [4] it was -0.0533 (inactive); in test [5], 0.0434 (inactive).
Take `CCc1cccc(NC(=O)O[C@H]2[C@H](OC(=O)Nc3ccc4c(c3)OCO4)[C@@H](OC(=O)Nc3ccc4c(c3)OCO4)[C@@H](OC)O[C@@H]2CO)c1`: the composite z-score in test [1] is 0.0979 (inactive); with XIP peptide (Xip251-270), -0.0177. For the same molecule, the z-score in test [2] is -2.23; in test [3], -6.22 (inactive); in test [4] it was -0.313 (inactive); in test [5], 0.165 (inactive).
Turning to `O=C1C2C=CC(C(O)c3ccc([N+](=O)[O-])cc3)N(Nc3ccc([N+](=O)[O-])cc3)C2C(=O)N1c1ccccc1` (stereo unspecified), the composite z-score is 1.39 (inactive) in test [1] and 0.813 in the test with XIP peptide (Xip251-270). Also, the z-score in test [2] was -0.498; in test [3], -4.02 (inactive); in test [4] it was 0.822 (inactive); in test [5], -0.512 (inactive).
As for `C=CCN1C(=O)[C@]2(O[C@H](CCn3cc(CCO)nn3)[C@@H]([Si](C)(C)c3ccc(OC)cc3)[C@@H]2C)c2cc(N3CCOC3=O)ccc21`, the composite z-score in test [1] was 0.0616 (inactive); in the test on XIP peptide (Xip251-270), 0.57. The z-score in test [2] is -2.7; in test [3], -5.66 (inactive); in test [4] it was -0.203 (inactive); in test [5], -0.5 (inactive).
As to `COCCOC(=O)N1C(=O)[C@@]2(c3cc(C#CC4(O)CCCCCC4)ccc31)[C@H](c1ccc(OCCO)cc1)N1[C@H](c3ccccc3)[C@H](c3ccccc3)OC(=O)[C@H]1[C@@H]2C(=O)NC[C@H](O)c1ccccc1`, the composite z-score is 0.437 (inactive) in test [1] and 0.723 in the test with XIP peptide (Xip251-270). The z-score in test [2] was -2.27; in test [3], 2.7 (inactive); in test [4], 0.0412 (inactive); in test [5] it was 0.0764 (inactive).
For the molecule `O=C(CS)NCCCCCNC(=O)[C@H]1C[C@H]2C(=O)N3CCC[C@H]3C(=O)N2[C@H]1c1cccc(OCCO)c1`, the composite z-score is 0.81 (inactive) in test [1] and 0.887 in the test on XIP peptide (Xip251-270). For the same molecule, the z-score was -0.718 in test [2], -3.04 (inactive) in test [3], -0.58 (inactive) in test [4] and -0.281 (inactive) in test [5].
With `Cc1ccc(C2CC=C(C(=O)O)CN2S(=O)(=O)c2ccc(C)cc2)cc1` (stereo unspecified), the composite z-score in test [1] was 0.911 (inactive); in the test on XIP peptide (Xip251-270) it was 0.912. For the same molecule, the z-score in test [2] is -1.2; in test [3], -4.53 (inactive); in test [4], -0.185 (inactive); in test [5], -0.999 (inactive).
With `COC(=O)[C@@]1(Cc2ccc(F)cc2)[C@@H]2C(=CC(=O)[C@H]2CC(=O)C(=O)N(C)C)CN1C(=O)c1ccccc1`, the composite z-score in test [1] is 0.0142 (inactive); in the test with XIP peptide (Xip251-270), 0.472. Further, the z-score in test [2] is -1.35; in test [3] it was -2.5 (inactive); in test [4] it was -0.0509 (inactive); in test [5] it was -0.914 (inactive).
For the molecule `N#Cc1ccc(NN2C(C(O)c3cccc4ccccc34)C=CC3C(=O)N(c4ccccc4)C(=O)C32)cc1` (stereo unspecified), the results for the composite z-score (in test [1]; in the test with XIP peptide (Xip251-270)) were 0.366 (inactive) and 0.684, respectively. The z-score in test [2] is -0.0446; in test [3] it was 1.05 (inactive); in test [4], -0.145 (inactive); in test [5], 0.137 (inactive).
On to `CN(C)CCCNC(=O)[C@@H]1c2ccccc2C(=O)N(Cc2ccccc2)[C@H]1c1ccc(CO)cc1`, for which the composite z-score is 0.0257 (inactive) in test [1] and -0.32 in the test on XIP peptide (Xip251-270). The z-score in test [2] is 0.0535; in test [3] it was 0.86 (inactive); in test [4], 0.242 (inactive); in test [5], 0.372 (inactive).
Consider `CCCCCN1CC=CC23O[C@@H]4C=CCOC(=O)[C@@H]4[C@H]2C(=O)N(C(CO)C(C)C)[C@@H]3C1=O` (stereo partly specified), for which the composite z-score in test [1] is 0.824 (inactive); in the test on XIP peptide (Xip251-270) it was 0.907. For the same molecule, the z-score was -0.303 in test [2], -4.81 (inactive) in test [3], -0.0211 (inactive) in test [4] and 0.0917 (inactive) in test [5].
Turning to `CC1CC/C=C\[C@H]2OC34C=CCN(Cn5nnc6ccccc65)C(=O)[C@H]3N(CCO)C(=O)[C@@H]4C2C(=O)O1` (stereo partly specified), the composite z-score in test [1] is 0.711 (inactive); with XIP peptide (Xip251-270), 0.855. Moreover, the z-score is -0.611 in test [2], -5.38 (inactive) in test [3], -0.384 (inactive) in test [4] and -0.173 (inactive) in test [5].
As to `CCCC[C@@H](O)C1=C(C)C[C@H]2C(=O)N(Cc3ccccc3)C(=O)[C@H]2[C@H]1CO`, the composite z-score is -0.38 (inactive) in test [1] and 0.576 in the test with XIP peptide (Xip251-270). Further, the z-score in test [2] was -0.224; in test [3], -3.33 (inactive); in test [4], 0.391 (inactive); in test [5], 0.984 (inactive).
`[N-]=[N+]=Nc1ccccc1C[C@@]1(C(N)=O)N=C(c2ccc(OCCCO)cc2)O[C@@H]1c1ccccc1`: the values for the composite z-score (in test [1]; with XIP peptide (Xip251-270)) were 0.353 (inactive) and -0.649, respectively. The z-score in test [2] was -2.14; in test [3] it was -4.43 (inactive); in test [4] it was -0.332 (inactive); in test [5], -0.449 (inactive).
On to `CC(C)OC(=O)C=C1C[C@@H](c2ccc(C#N)cc2)O[C@@H](c2ccc(C#N)cc2)O1`, for which the composite z-score in test [1] is 1.1 (inactive); with XIP peptide (Xip251-270), 0.865. Also, the z-score in test [2] was -0.868; in test [3], -5.34 (inactive); in test [4], 0.296 (inactive); in test [5] it was 0.219 (inactive).
